The conditions of experiment [1]: Ebola virus entry assay, green fluorescence channel.
The conditions of experiment [2]: Ebola virus entry assay, blue channel fluorescence.
The conditions of experiment [3]: Ebola virus entry assay, green fluorescence channel. This is another data set of the same source.
For experiment [4] the following is noted: Ebola virus entry assay, ratio channel readout.
For experiment [5] the following is noted: Ebola virus entry assay, blue channel fluorescence. This is another data set of the same source.
The conditions of experiment [6]: Ebola virus entry assay, ratio channel.
The conditions of experiment [7]: Ebola virus entry assay, green channel fluorescence.
For experiment [8] the following is noted: Ebola virus entry assay, blue channel fluorescence. The source holds these as a separate data set.
The conditions of experiment [9]: Ebola virus entry assay, reporter ratio channel; AC50: Channel type: primary unless noted; outcome: Channel type: primary unless noted.
The conditions of experiment [10]: Ebola virus entry assay, blue channel (ratio component).

A number with no mark means an inactive call. For some of these results: Measured potencies and affinities stand elsewhere. Activity calls are given as the source filed them.
Throughout, for efficacy: 0% is about no effect.

`CCCN(CCC)S(=O)(=O)c1ccc(C(=O)O)cc1`: the efficacy in experiment [1] is -17.8%. Moreover, the outcome in [2], in experiment [3], in [4], in experiment [5], in experiment [6] and in experiment [7] was inactive. The molecule was classed as inactive in experiment [8], in [9] and in experiment [10].

For `CS(=O)(=O)OCCCCOS(C)(=O)=O`, the efficacy in [1] is 19.1%. The molecule was classed as inactive in [2], in experiment [3], in experiment [4], in [5], in experiment [6] and in experiment [7]. Further, the outcome in [8], in experiment [9] and in [10] was inactive.

As to `COc1ccccc1OCC(O)CN1CCN(CC(=O)Nc2c(C)cccc2C)CC1` (stereo not given), the efficacy in experiment [1] is 29.5%. Moreover, the outcome in experiment [2], in [3], in [4], in [5], in experiment [6] and in experiment [7] was inactive. In addition, the outcome in [8], in experiment [9] and in experiment [10] was inactive.

In the case of `C[C@H]1O[C@H](O[C@H]2[C@H](O)[C@@H](O)[C@@H](O[C@H]3[C@H](O)[C@@H](O)[C@H](O)O[C@@H]3CO)O[C@@H]2CO)[C@H](O)[C@@H](O)[C@@H]1N[C@H]1C=C(CO)[C@@H](O)[C@H](O)[C@H]1O`, in [1], the efficacy was 9.72%. In addition, the molecule was called inactive in experiment [2], in experiment [3], in experiment [4], in experiment [5], in experiment [6] and in experiment [7]. For the same molecule, the molecule was called inactive in experiment [8], in [9] and in experiment [10].

Take `CN(CCOc1ccc(NS(C)(=O)=O)cc1)CCc1ccc(NS(C)(=O)=O)cc1`: the efficacy in experiment [1] is 20.2%. Further, the molecule was classed as inactive in experiment [2], in [3], in experiment [4], in experiment [5], in experiment [6] and in experiment [7]. Further, the call in [8], in [9] and in experiment [10] was inactive.

On to `NC(=O)NO`, for which, in [1], the efficacy is 10%. The call in [2], in [3], in experiment [4], in experiment [5], in experiment [6] and in [7] was inactive. Moreover, the outcome in experiment [8], in [9] and in experiment [10] was inactive.

Regarding `O=P(O)(O)C(O)(Cc1cccnc1)P(=O)(O)O`, the efficacy in [1] is -17.5%. Moreover, the molecule was classed as inactive in experiment [2], in experiment [3], in experiment [4], in experiment [5], in experiment [6] and in [7]. In addition, the molecule was classed as inactive in [8], in experiment [9] and in [10].

As for `O=NN(CCCl)C(=O)NC1CCCCC1`, the efficacy in [1] is -12.9%. For the same molecule, the call in experiment [2], in experiment [3], in experiment [4], in [5], in experiment [6] and in experiment [7] was inactive. The result in [8], in experiment [9] and in experiment [10] was inactive.

Take `CCCC(=O)Nc1ccc(OCC(O)CNC(C)C)c(C(C)=O)c1` (stereo not given): the efficacy in experiment [1] is 8.06%. Further, the call in [2], in [3], in experiment [4], in experiment [5], in experiment [6] and in [7] was inactive. In addition, the molecule was classed as inactive in experiment [8], in experiment [9] and in [10].

For the molecule `CCCCCOC(=O)Nc1nc(=O)n([C@@H]2O[C@H](C)[C@@H](O)[C@H]2O)cc1F`, the efficacy in experiment [1] is 20.9%. Moreover, the result in experiment [2], in experiment [3], in experiment [4], in [5], in [6] and in experiment [7] was inactive. The molecule was classed as inactive in experiment [8], in [9] and in experiment [10].

On to `O=C(CCCCCCC(=O)Nc1ccccc1)NO`, for which the efficacy in experiment [1] was -11.4%. Besides, the molecule was called inactive in [2], in experiment [3], in [4], in experiment [5], in experiment [6] and in experiment [7]. For the same molecule, the outcome in experiment [8], in experiment [9] and in experiment [10] was inactive.

Regarding `CCN(CC)CCNC(=O)c1cc(Cl)c(N)cc1OC`, in experiment [1], the efficacy is -12.5%. Also, the outcome in experiment [2], in [3], in [4], in experiment [5], in experiment [6] and in experiment [7] was inactive. Besides, the call in experiment [8], in experiment [9] and in [10] was inactive.

In the case of `Cc1cc(C)cc(OCC2CNC(=O)O2)c1` (stereo not given), the efficacy in experiment [1] was -18.5%. The call in experiment [2], in [3], in [4], in experiment [5], in experiment [6] and in experiment [7] was inactive. Moreover, the molecule was called inactive in [8], in experiment [9] and in experiment [10].

On to `CCCC(C)(COC(N)=O)COC(=O)NC(C)C` (stereo not given), for which the efficacy in experiment [1] is 22.1%. Besides, the call in experiment [2], in experiment [3], in [4], in [5], in experiment [6] and in [7] was inactive. The molecule was called inactive in experiment [8], in experiment [9] and in experiment [10].

For `NCCC(O)(P(=O)(O)O)P(=O)(O)O`, the efficacy in [1] was -9.39%. For the same molecule, the result in [2], in experiment [3], in [4], in experiment [5], in experiment [6] and in experiment [7] was inactive. Besides, the outcome in [8], in experiment [9] and in [10] was inactive.

In the case of `CN/C(=C\[N+](=O)[O-])NCCSCc1ccc(CN(C)C)o1`, in experiment [1], the efficacy was -12.5%. Also, the molecule was called inactive in [2], in [3], in [4], in experiment [5], in experiment [6] and in experiment [7]. For the same molecule, the outcome in experiment [8], in [9] and in [10] was inactive.

Take `Cc1onc(-c2c(Cl)cccc2Cl)c1C(=O)N[C@@H]1C(=O)N2[C@@H]1SC(C)(C)[C@@H]2C(=O)O`: the efficacy in experiment [1] was 26.4%. Moreover, the molecule was classed as inactive in experiment [2], in [3], in experiment [4], in experiment [5], in experiment [6] and in experiment [7]. For the same molecule, the call in [8], in experiment [9] and in [10] was inactive.

In the case of `CNC(=O)c1cc(Oc2ccc(NC(=O)Nc3ccc(Cl)c(C(F)(F)F)c3)cc2)ccn1`, the efficacy in experiment [1] is 20.4%. The result in experiment [2], in experiment [3], in experiment [4], in experiment [6] and in experiment [7] was inactive. The AC50 (commonly the midpoint of the concentration-response curve, whichever way the signal moves) in experiment [5] is 39.8 µM (active); in experiment [9] it was 35.5 µM (active).

Take `C#Cc1cccc(Nc2ncnc3cc(OCCOC)c(OCCOC)cc23)c1`: in [1], the efficacy was -13.7%. The call in experiment [2], in experiment [3], in [4], in experiment [5], in experiment [6] and in [7] was inactive. The outcome in experiment [9] and in experiment [10] was inactive.

Consider `CCCCN1C[C@H](O)[C@@H](O)[C@H](O)[C@H]1CO`, for which the efficacy in [1] is 19.9%. In addition, the molecule was classed as inactive in experiment [2], in [3], in experiment [4], in [5], in experiment [6] and in experiment [7]. In addition, the molecule was called inactive in experiment [8], in experiment [9] and in experiment [10].

On to `CN(C)CC[C@@H](c1ccc(Br)cc1)c1ccccn1`, for which the efficacy in experiment [1] is 34.2%. Moreover, the molecule was called inactive in experiment [2], in experiment [3], in [4], in experiment [6] and in experiment [7]. The half-maximal activity concentration (AC50) in experiment [5] and in [9] was 39.8 µM (active) each time.

The values are drawn from PubChem BioAssay (NCATS).
